Numbering of substitutions follows the chain as printed.
Tests used:
Assay in all cases: yeast three-hybrid, YBZ-1, SC-Leu-His + 0.5 mM 3-AT, 4 days
Conditions in all cases: tags: N-Gal4 AD-HA kept; label: inside an RPR1-promoter hybrid RNA with tandem MS2 sites; ssRNA
PUM1 PUF domain R4-DWV = PUM1 PUF domain R4-DWV (Homo sapiens, UniProt Q14671 828-1176, N971D;H972W;Q975V)
Outline: (§1)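 Sequencing with Illumina followed PCR amplification of the repeat regions from transformants grown four days on SC-Leu (input) or SC-Leu-His + 0.5 mM 3-AT (selection). The transformants were strain YBZ-1 with a LexA–MS2 coat fusion and a HIS3 reporter, carrying Pumilio-1 PUF domain libraries and matching RNA elements. The interaction score is the log change in variant frequency from input to selection, computed in log2 with a pseudocount of 1 for absent variants.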

PUM1 PUF domain R6-RFA = biological target: T1, PUM1 PUF domain R6-RFA (Homo sapiens, UniProt Q14671 828-1176, N1043R;Y1044F;Q1047A)
T1 sequence: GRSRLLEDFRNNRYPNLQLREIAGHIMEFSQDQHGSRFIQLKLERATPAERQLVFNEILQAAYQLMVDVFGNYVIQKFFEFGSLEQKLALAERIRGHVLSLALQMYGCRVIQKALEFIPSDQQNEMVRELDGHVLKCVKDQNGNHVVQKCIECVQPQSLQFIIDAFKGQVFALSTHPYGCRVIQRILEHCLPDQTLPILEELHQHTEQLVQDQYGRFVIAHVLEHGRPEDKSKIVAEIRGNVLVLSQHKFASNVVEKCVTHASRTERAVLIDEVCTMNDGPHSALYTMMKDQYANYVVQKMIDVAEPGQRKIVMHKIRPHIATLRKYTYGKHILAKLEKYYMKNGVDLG
Outline: as §1

PUM1 PUF domain R5-RWF = PUM1 PUF domain R5-RWF (Homo sapiens, UniProt Q14671 828-1176, C1007R;R1008W;Q1011F)
Outline: as §1

PUM1 PUF domain R5-FHC = PUM1 PUF domain R5-FHC (Homo sapiens, UniProt Q14671 828-1176, C1007F;R1008H;Q1011C)
Outline: as §1

PUM1 PUF domain R7-KGQ = PUM1 PUF domain R7-KGQ (Homo sapiens, UniProt Q14671 828-1176, S1079K;N1080G;E1083Q)
Outline: as §1

PUM1 PUF domain R7-RQN = PUM1 PUF domain R7-RQN (Homo sapiens, UniProt Q14671 828-1176, S1079R;N1080Q;E1083N)
Outline: as §1

PUM1 PUF domain R5-DRT = PUM1 PUF domain R5-DRT (Homo sapiens, UniProt Q14671 828-1176, C1007D;Q1011T)
Outline: as §1

PUM1 PUF domain R1-KSV = PUM1 PUF domain R1-KSV (Homo sapiens, UniProt Q14671 828-1176, S863K;R864S;Q867V)
Outline: as §1

PUM1 PUF domain R3-MCR = PUM1 PUF domain R3-MCR (Homo sapiens, UniProt Q14671 828-1176, C935M;R936C;Q939R)
Outline: as §1

PUM1 PUF domain R3-VWP = PUM1 PUF domain R3-VWP (Homo sapiens, UniProt Q14671 828-1176, C935V;R936W;Q939P)
Outline: as §1

PUM1 PUF domain R5-GHS = PUM1 PUF domain R5-GHS (Homo sapiens, UniProt Q14671 828-1176, C1007G;R1008H;Q1011S)
Outline: as §1

PUM1 PUF domain R5-WHV = PUM1 PUF domain R5-WHV (Homo sapiens, UniProt Q14671 828-1176, C1007W;R1008H;Q1011V)
Outline: as §1

PUM1 PUF domain R6-TFS = biological target: T2, PUM1 PUF domain R6-TFS (Homo sapiens, UniProt Q14671 828-1176, N1043T;Y1044F;Q1047S)
T2 sequence: T1 sequence with R216T, A220S
Outline: as §1

PUM1 PUF domain R3-MYH = PUM1 PUF domain R3-MYH (Homo sapiens, UniProt Q14671 828-1176, C935M;R936Y;Q939H)
Outline: as §1

PUM1 PUF domain R8-VWR = PUM1 PUF domain R8-VWR (Homo sapiens, UniProt Q14671 828-1176, N1122V;Y1123W;Q1126R)
Outline: as §1

PUM1 PUF domain R2-NRW = PUM1 PUF domain R2-NRW (Homo sapiens, UniProt Q14671 828-1176, Y900R;Q903W)
Outline: as §1

PUM1 PUF domain R3-LSE = PUM1 PUF domain R3-LSE (Homo sapiens, UniProt Q14671 828-1176, C935L;R936S;Q939E)
Outline: as §1

PUM1 PUF domain R8-LFQ = PUM1 PUF domain R8-LFQ (Homo sapiens, UniProt Q14671 828-1176, N1122L;Y1123F)
Outline: as §1

PUM1 PUF domain R8-IFM = PUM1 PUF domain R8-IFM (Homo sapiens, UniProt Q14671 828-1176, N1122I;Y1123F;Q1126M)
Outline: as §1

PUM1 PUF domain R7-KFW = PUM1 PUF domain R7-KFW (Homo sapiens, UniProt Q14671 828-1176, S1079K;N1080F;E1083W)
Outline: as §1

PUM1 PUF domain R7-RQN, sequence (Q14671 828-1176 S1079R/N1080Q/E1083N): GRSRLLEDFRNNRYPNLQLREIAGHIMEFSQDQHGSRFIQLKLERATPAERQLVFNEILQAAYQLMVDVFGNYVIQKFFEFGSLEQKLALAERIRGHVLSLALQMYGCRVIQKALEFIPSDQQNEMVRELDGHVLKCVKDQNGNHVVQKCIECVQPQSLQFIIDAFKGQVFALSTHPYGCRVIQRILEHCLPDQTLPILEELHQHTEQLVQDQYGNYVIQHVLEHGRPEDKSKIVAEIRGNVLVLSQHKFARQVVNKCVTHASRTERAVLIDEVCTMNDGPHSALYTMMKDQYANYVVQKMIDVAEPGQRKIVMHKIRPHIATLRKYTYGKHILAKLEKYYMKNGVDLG
PUM1 PUF domain R5-RWF, sequence (Q14671 828-1176 C1007R/R1008W/Q1011F): as the sequence (Q14671 828-1176 S1079R/N1080Q/E1083N) above, with C180R, R181W, Q184F, R252S, Q253N, N256E counted along it
PUM1 PUF domain R7-KGQ, sequence (Q14671 828-1176 S1079K/N1080G/E1083Q): as the sequence (Q14671 828-1176 S1079R/N1080Q/E1083N) above, with R252K, Q253G, N256Q counted along it
PUM1 PUF domain R3-LSE, sequence (Q14671 828-1176 C935L/R936S/Q939E): as the sequence (Q14671 828-1176 S1079R/N1080Q/E1083N) above, with C108L, R109S, Q112E, R252S, Q253N, N256E counted along it
PUM1 PUF domain R8-LFQ, sequence (Q14671 828-1176 N1122L/Y1123F): as the sequence (Q14671 828-1176 S1079R/N1080Q/E1083N) above, with R252S, Q253N, N256E, N295L, Y296F counted along it

## GGCUAGAACUAGUGGAUCCCCCGGCGCCCGGCGGCUCGAGCCCGGGUAAGUGUAUAUAGUCUGCAUGCCGCCGGGCGCCAUGCCUGCAGGUCGACUCUAGAAAACAUG
PUM1 PUF domain R4-DWV
  binding signal: 6.48 log2 enrichment (interaction score)

## GGCUAGAACUAGUGGAUCCCCCGGCGCCCGGCGGCUCGAGCCCGGGUAAGUGAAAAUAGUCUGCAUGCCGCCGGGCGCCAUGCCUGCAGGUCGACUCUAGAAAACAUG
PUM1 PUF domain R6-RFA
  binding signal: 1.03 log2 enrichment (interaction score)

## GGCUAGAACUAGUGGAUCCCCCGGCGCCCGGCGGCUCGAGCCCGGGUAAGUGUUAAUAGUCUGCAUGCCGCCGGGCGCCAUGCCUGCAGGUCGACUCUAGAAAACAUG
PUM1 PUF domain R5-RWF
  binding signal: 4.13 log2 enrichment (interaction score)
PUM1 PUF domain R5-FHC
  binding signal: 4.26 log2 enrichment (interaction score)

## GGCUAGAACUAGUGGAUCCCCCGGCGCCCGGCGGCUCGAGCCCGGGUAAGUUUAAAUAGUCUGCAUGCCGCCGGGCGCCAUGCCUGCAGGUCGACUCUAGAAAACAUG
PUM1 PUF domain R7-KGQ
  binding signal: 5.56 log2 enrichment (interaction score)
PUM1 PUF domain R7-RQN
  binding signal: 3.78 log2 enrichment (interaction score)

## GGCUAGAACUAGUGGAUCCCCCGGCGCCCGGCGGCUCGAGCCCGGGUAAGUGUGAAUAGUCUGCAUGCCGCCGGGCGCCAUGCCUGCAGGUCGACUCUAGAAAACAUG
PUM1 PUF domain R5-DRT
  binding signal: 2.11 log2 enrichment (interaction score)
PUM1 PUF domain R5-FHC
  binding signal: 3.55 log2 enrichment (interaction score)

## GGCUAGAACUAGUGGAUCCCCCGGCGCCCGGCGGCUCGAGCCCGGGUAAGUGUAAAUUGUCUGCAUGCCGCCGGGCGCCAUGCCUGCAGGUCGACUCUAGAAAACAUG
PUM1 PUF domain R1-KSV
  binding signal: 2.75 log2 enrichment (interaction score)

## GGCUAGAACUAGUGGAUCCCCCGGCGCCCGGCGGCUCGAGCCCGGGUAAGUGUAAUUAGUCUGCAUGCCGCCGGGCGCCAUGCCUGCAGGUCGACUCUAGAAAACAUG
PUM1 PUF domain R3-MCR
  binding signal: 4.47 log2 enrichment (interaction score)
PUM1 PUF domain R3-VWP
  binding signal: 3.12 log2 enrichment (interaction score)

## GGCUAGAACUAGUGGAUCCCCCGGCGCCCGGCGGCUCGAGCCCGGGUAAGUGUAAAUAGUCUGCAUGCCGCCGGGCGCCAUGCCUGCAGGUCGACUCUAGAAAACAUG
PUM1 PUF domain R5-GHS
  binding signal: 3.25 log2 enrichment (interaction score)
PUM1 PUF domain R5-WHV
  binding signal: 1.26 log2 enrichment (interaction score)
PUM1 PUF domain R6-TFS
  binding signal: 4.51 log2 enrichment (interaction score)
PUM1 PUF domain R5-DRT
  binding signal: 2.42 log2 enrichment (interaction score)
PUM1 PUF domain R3-MYH
  binding signal: 3.93 log2 enrichment (interaction score)
PUM1 PUF domain R8-VWR
  binding signal: 4.37 log2 enrichment (interaction score)
PUM1 PUF domain R3-VWP
  binding signal: 7.08 log2 enrichment (interaction score)
PUM1 PUF domain R2-NRW
  binding signal: 6.69 log2 enrichment (interaction score)
PUM1 PUF domain R6-RFA
  binding signal: 4.04 log2 enrichment (interaction score)

## GGCUAGAACUAGUGGAUCCCCCGGCGCCCGGCGGCUCGAGCCCGGGUAAGUGUAAGUAGUCUGCAUGCCGCCGGGCGCCAUGCCUGCAGGUCGACUCUAGAAAACAUG
PUM1 PUF domain R3-LSE
  binding signal: 2.76 log2 enrichment (interaction score)

## GGCUAGAACUAGUGGAUCCCCCGGCGCCCGGCGGCUCGAGCCCGGGUAAGCGUAAAUAGUCUGCAUGCCGCCGGGCGCCAUGCCUGCAGGUCGACUCUAGAAAACAUG
PUM1 PUF domain R8-LFQ
  binding signal: 2.86 log2 enrichment (interaction score)
PUM1 PUF domain R8-IFM
  binding signal: 2.25 log2 enrichment (interaction score)
PUM1 PUF domain R8-VWR
  binding signal: 4.44 log2 enrichment (interaction score)

## GGCUAGAACUAGUGGAUCCCCCGGCGCCCGGCGGCUCGAGCCCGGGUAAGUGUAAAUGGUCUGCAUGCCGCCGGGCGCCAUGCCUGCAGGUCGACUCUAGAAAACAUG
PUM1 PUF domain R1-KSV
  binding signal: 1.55 log2 enrichment (interaction score)

## GGCUAGAACUAGUGGAUCCCCCGGCGCCCGGCGGCUCGAGCCCGGGUAAGUCUAAAUAGUCUGCAUGCCGCCGGGCGCCAUGCCUGCAGGUCGACUCUAGAAAACAUG
PUM1 PUF domain R7-RQN
  binding signal: 0.64 log2 enrichment (interaction score)
PUM1 PUF domain R7-KFW
  binding signal: 3.75 log2 enrichment (interaction score)

## GGCUAGAACUAGUGGAUCCCCCGGCGCCCGGCGGCUCGAGCCCGGGUAAGUGUCAAUAGUCUGCAUGCCGCCGGGCGCCAUGCCUGCAGGUCGACUCUAGAAAACAUG
PUM1 PUF domain R5-WHV
  binding signal: 2.8 log2 enrichment (interaction score)
PUM1 PUF domain R5-DRT
  binding signal: 1.84 log2 enrichment (interaction score)

Source: publication PMC8384837, “Expanding the binding specificity for RNA recognition by a PUF domain”
